The nature of experiment [1]: reducers of endogenous Her2 protein level, primary screen, SKBR3 breast tumor cells, AlphaScreen, ATP viability (AID 461;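 active means Her2 level under about 52% in both replicate screens, with viability over 70% of control, limit read from the data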;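 on Her2 level: lower value means less Her2 protein in the cells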;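 on viability: percent of carrier control wells set as 100% viability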). Particulars: 18-24 h, measured here: SKBR3 viability, ATP luminescence, at 10 µM.
Experiment [2] has as its target Receptor tyrosine-protein kinase erbB-2 (Homo sapiens) (UniProt P04626). Described as above. Particulars: 18-24 h, at 10 µM, stronger effect = lower value.
Experiment [3] in a line: SK-BR-3 cell growth inhibitors, pilot screen, 24 h, human (AID 572;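 active means viability at or below 10% of carrier control in both of two separate runs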;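 further: compound exposure lasted between 18 and 24 h rather than exactly 24 h; 100% = carrier-treated control wells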). As to conditions: SK-BR-3 viability, CellTiter-Glo luminescence, at 10 µM, stronger effect = lower value. In general terms: Cellular ATP, detected with luciferase, serves as a proxy for viable cell number.
A short description of experiment [4]: HUVEC growth inhibition – cell-based, human, primary screen (AID 575;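 active means viability at or below 30% in both replicate assays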;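 further: 100% = median of untreated cell wells with 0.1% DMSO on each plate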). Particulars: HUVEC proliferation, CellTiter-Glo luminescence, 72 h; at 10 µM; stronger effect = lower value.
Experiment [5] in a line: growth inhibitors of H69AR lung tumor, primary screen, human, duplicate replicates (AID 580;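 active means viability at or under a set limit in both replicates, limit being median viability minus 3 SD, cut at about 48% in these data, passing the limit was not always enough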;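 further: 100% = mean luminescence of untreated wells and 0% = no signal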). As to conditions: H69AR lung tumor cells viability, ATP luminescence, 72 h; at 10 µM; stronger effect = lower value.
Experiment [6] is described as follows: reversal of MRP1-mediated doxorubicin resistance, pilot screen, H69AR cells, doxorubicin co-treatment (AID 601;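 active means viability loss from added drug above about 55%, and viability with drug at most 40%, in both replicates, limit read from the data, passing the limit was not always enough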). As to conditions: CellTiter-Glo, 72 h, at 10 µM; for differential viability (reversal): stronger effect = higher value.
Experiment [7] is described as follows: 384-well plate pilot, post-Golgi transport modulator project, inhibition of yeast transport mutant growth (AID 636; in the data active means inhibition above about 31%). Particulars: absorbance 615 nm, about 18 h, stronger effect = higher value.
Experiment [8] can be described thus: growth suppression of yeast trafficking mutant, preliminary HTS, modulators of trafficking downstream of Golgi apparatus project, 1536-format plate, OD 615 nm (AID 637; in the data active means inhibition above about 30%). As to conditions: yeast transport mutant growth, absorbance 615 nm, 18 h; stronger effect = higher value.
A short description of experiment [9]: OD615 S. cerevisiae growth inhibition, permissive medium, pilot counter-assay, permissive growth control for S. cerevisiae lifespan shortening project (AID 705;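 active means growth inhibition above 25% in both replicates, a cutoff set 3 SD above the mean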). As to conditions: OD615, 24 h, at 10 µM, stronger effect = higher value.
The nature of experiment [10]: Restrictive medium S. cerevisiae growth inhibition, OD615, pilot screen of yeast lifespan reduction project, restrictive growth control (AID 706;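 active means growth inhibition above a set limit, 3 SD over mean compound inhibition, in both replicates, cut at about 43% in these data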;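 further: modified DeaD lifespan yeast strain shifted to restrictive glucose medium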). Particulars: OD615, 48 h, at 10 µM, stronger effect = higher value.
Experiment [11] can be described thus: viability gain of MRP-1-high H69AR cells under doxorubicin, pilot screen, MRP-1 activator project, CellTiter-Glo, duplicate (AID 807;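 active means viability increase at or above a cutoff of the median across tested compounds plus 3 SD, cut at about 8.5% in these data, passing the limit was not always enough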;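 further: compound pretreatment 18-22 h then 72 h combined with doxorubicin; 0% = doxorubicin alone and 100% = vehicle without doxorubicin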). As to conditions: H69AR viability with doxorubicin, CellTiter-Glo luminescence; at 10 µM; stronger effect = higher value.
The nature of experiment [12]: growth suppression of beta-catenin knockout HCT116, pilot screen, human colon tumor cells (AID 823;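 active means cell viability at or below a set limit in both duplicate runs, the limit being the all-compound median minus 4 SD, cut at about 23% in these data, passing the limit was not always enough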;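 further: 0% = wells killed by 20 µM Hyamine and 100% = untreated DMSO cell wells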). Particulars: CellTiter-Glo, 60 h, at 10 µM, stronger effect = lower value.
The nature of experiment [13]: growth suppression of PTEN-deleted HCT116, pilot screen, cell-based, HCT116 clonal line, CellTiter-Glo (AID 824;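 active means viability at or below 27.92% in each of two runs, the all-compound median minus 4 SD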;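 further: 0% = 20 µM Hyamine control and 100% = vehicle cell control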). Particulars: 60 h, at 10 µM, stronger effect = lower value.
The nature of experiment [14]: inhibitors of the yeast RAM network, pilot screen, dse1pr::URA3 reporter, 5-FOA selection (AID 869;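 active means inhibition over a set limit, the all-compound mean plus 3 SD, in both replicate runs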;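 further: 0% = DMSO wells with no growth and 100% = 10 µM 1-NA-PP1 with full growth; RAM network block rescues cells from 5-FOA so hits raise OD615 growth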). Particulars: S. cerevisiae dse1pr::URA3 5-FOA growth, OD615, 2 d; at 10 µM; stronger effect = higher value; strain carries analog-sensitive mutant Cbk1 kinase.
Experiment [15] is described as follows: RAM signaling pathway blockade in yeast – S. cerevisiae, Pdr1DBD-CYC8 efflux-inhibited sensitized strain, primary screen (AID 1298).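 Further: 0% = DMSO untreated cells without growth and 100% = 10 µM 1-NA-PP1 full growth; higher means more yeast growth rescued from 5-FOA killing.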 Particulars: S. cerevisiae cbk1-as DSE1-URA3 strain, 5-FOA growth OD615, 2 d; at 50 µM; stronger effect = higher value.
[16] abbreviates: H69AR cells + 2 uM doxorubicin, measured here: viability with 2 uM doxorubicin, stronger effect = lower value.
The mark [17] stands for this setting: H69AR cells, compound alone cytotoxicity.

Inconclusive results are not listed. The source made the active and inactive calls.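 How the source made its calls, unless noted: active means RAM network inhibition above 8.4% in each of two replicates, 3 SD over the compound average; inconclusive means above 8.4% inhibition in only one replicate; inactive means 8.4% inhibition or less in each replicate.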

As usually defined, the viability is a read-out of living cells in per cent, often relative to untreated cells. For orientation: inhibition means the drop in the measured response relative to a control, in per cent.

Chain of Receptor tyrosine-protein kinase erbB-2 (Homo sapiens) (P04626 whole entry, looked up): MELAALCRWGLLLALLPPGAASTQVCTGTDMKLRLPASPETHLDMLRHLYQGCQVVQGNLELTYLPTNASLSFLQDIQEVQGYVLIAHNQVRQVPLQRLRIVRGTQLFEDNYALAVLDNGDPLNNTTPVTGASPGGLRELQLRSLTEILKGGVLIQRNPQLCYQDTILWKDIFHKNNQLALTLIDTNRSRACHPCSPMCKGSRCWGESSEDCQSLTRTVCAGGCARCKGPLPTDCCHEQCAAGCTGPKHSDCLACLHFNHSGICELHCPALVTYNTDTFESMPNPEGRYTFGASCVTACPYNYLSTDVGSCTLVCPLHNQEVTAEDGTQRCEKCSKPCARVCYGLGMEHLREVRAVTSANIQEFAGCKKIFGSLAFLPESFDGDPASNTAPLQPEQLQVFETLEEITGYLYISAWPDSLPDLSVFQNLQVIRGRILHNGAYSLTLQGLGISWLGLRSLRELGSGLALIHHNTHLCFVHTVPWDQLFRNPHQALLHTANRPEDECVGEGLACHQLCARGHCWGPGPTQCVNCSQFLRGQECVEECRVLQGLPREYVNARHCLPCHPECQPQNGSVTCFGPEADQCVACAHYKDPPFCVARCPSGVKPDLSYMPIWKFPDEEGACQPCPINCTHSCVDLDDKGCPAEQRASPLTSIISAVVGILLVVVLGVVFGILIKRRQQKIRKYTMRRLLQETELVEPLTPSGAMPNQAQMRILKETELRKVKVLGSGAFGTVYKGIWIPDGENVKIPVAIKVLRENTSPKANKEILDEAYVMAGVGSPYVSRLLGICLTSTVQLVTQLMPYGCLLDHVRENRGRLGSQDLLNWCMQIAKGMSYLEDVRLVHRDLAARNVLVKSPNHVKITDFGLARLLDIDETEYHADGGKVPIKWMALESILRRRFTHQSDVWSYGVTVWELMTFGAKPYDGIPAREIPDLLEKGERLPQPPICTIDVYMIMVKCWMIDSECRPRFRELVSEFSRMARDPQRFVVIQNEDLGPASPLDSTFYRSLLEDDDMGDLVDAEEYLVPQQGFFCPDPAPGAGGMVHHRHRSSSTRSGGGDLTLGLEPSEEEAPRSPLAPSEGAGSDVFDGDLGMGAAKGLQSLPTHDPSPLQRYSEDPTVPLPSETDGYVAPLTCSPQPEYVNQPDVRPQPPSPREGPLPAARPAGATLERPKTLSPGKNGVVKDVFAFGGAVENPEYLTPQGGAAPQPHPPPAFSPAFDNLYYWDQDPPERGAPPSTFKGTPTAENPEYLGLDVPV

Take `CN(C)CCNc1oc(-c2ccccc2F)nc1C#N`: the viability in experiment [1] was 93%; in experiment [3], 93% (inactive); in [4], 87.4% (inactive); in [5], 105% (inactive); in experiment [6] (setting [16]), 90.3%; in experiment [6] (setting [17]) it was 105%. Moreover, the viability in experiment [12] and in [13] was 107% (inactive) in each case. Moreover, in experiment [2], the Her2 level was 94% (inactive). Also, the differential viability (reversal) in [6] (H69AR cells + 2 uM doxorubicin) is 14.7% (inactive). Also, the inhibition in [7] is -4.27% (inactive); in experiment [8] it was 3.77% (inactive); in experiment [14], 1.36% (inactive). Besides, the values for the growth inhibition in experiment [9] and in experiment [10] were -13.7% (inactive) and -6.7% (inactive), respectively. In addition, the viability increase in [11] is 1.17% (inactive). Besides, the RAM network inhibition in [15] is 1.9% (inactive).

For `COc1ccc(CCNC(=O)CSc2nnnn2-c2ccccc2OC)cc1OC`, the viability in experiment [1] is 91%; in experiment [3] it was 91% (inactive); in [4], 102% (inactive); in [5], 90.1% (inactive); in experiment [6] (setting [16]), 89.1%; in experiment [6] (setting [17]) it was 90.1%. In addition, the viability in experiment [12] is 86.9% (inactive); in experiment [13] it was 92.3% (inactive). Moreover, the Her2 level in [2] was 99.5% (inactive). For the same compound, the differential viability (reversal) in experiment [6] (H69AR cells + 2 uM doxorubicin) is 0.99% (inactive). The figures for the inhibition in [7], in experiment [8] and in experiment [14] were -7.33% (inactive), -0.5% (inactive) and 1.64% (inactive), respectively. For the same compound, the growth inhibition in experiment [9] is -2.03% (inactive); in [10] it was 2.95% (inactive). Moreover, the viability increase in [11] was -2.14% (inactive). Also, the RAM network inhibition in experiment [15] was 6.51% (inactive).

With `Cc1cc(C)c(C#N)c(SCC(=O)Nc2ccc(S(=O)(=O)Nc3onc(C)c3C)cc2)n1`, the viability in [1] is 90.5%; in experiment [3], 90.5% (inactive); in experiment [4], 82.4% (inactive); in experiment [5], 87.4% (inactive); in experiment [6] (setting [16]), 96.8%; in experiment [6] (setting [17]), 87.4%. The viability is 109% (inactive) in [12] and 100% (inactive) in [13]. Also, the Her2 level in experiment [2] was 97% (inactive). Also, the differential viability (reversal) in experiment [6] (H69AR cells + 2 uM doxorubicin) was -9.41% (inactive). The inhibition in experiment [7] was -3.73% (inactive); in experiment [8], 0.33% (inactive); in experiment [14] it was 1.98% (inactive). In addition, the growth inhibition in experiment [9] is -1.4% (inactive); in experiment [10] it was 7.54% (inactive). For the same compound, the viability increase in experiment [11] is -0.72% (inactive). The RAM network inhibition in [15] is 2.19% (inactive).

In the case of `CCCCN(C)C(=O)c1cn(C)c2ccc(S(=O)(=O)N(C)C)cc2c1=O`, the viability was 96% in experiment [1]; 96% (inactive) in experiment [3]; 102% (inactive) in experiment [4]; 102% (inactive) in [5]; 95.5% in experiment [6] (setting [16]); 102% in experiment [6] (setting [17]). Moreover, the figures for the viability in experiment [12] and in [13] were 100% (inactive) and 108% (inactive), respectively. Further, the Her2 level in experiment [2] was 102% (inactive). Moreover, the differential viability (reversal) in experiment [6] (H69AR cells + 2 uM doxorubicin) is 6.23% (inactive). Moreover, the inhibition in experiment [7] is 0.13% (inactive); in experiment [8], -4.5% (inactive); in experiment [14], 0.805% (inactive). The growth inhibition in experiment [9] is -3.25% (inactive); in experiment [10], 3.02% (inactive). Further, the viability increase in experiment [11] is 0.32% (inactive). The RAM network inhibition in [15] was 2.99% (inactive).

Consider `O=C(C1COc2ccccc2O1)N1CCCC1` (configuration not stated), for which the viability in [1] is 80%; in experiment [3] it was 80% (inactive); in [4], 86.8% (inactive); in [5], 94.8% (inactive); in experiment [6] (setting [16]), 93.1%; in experiment [6] (setting [17]), 94.8%. In addition, the viability in experiment [12] is 105% (inactive); in experiment [13] it was 96.9% (inactive). For the same compound, in [2], the Her2 level is 112% (inactive). Besides, the differential viability (reversal) in experiment [6] (H69AR cells + 2 uM doxorubicin) was 1.71% (inactive). In addition, the inhibition in experiment [7] is -1.41% (inactive); in [8] it was -10.2% (inactive); in experiment [14] it was 2.62% (inactive). Also, the growth inhibition in experiment [9] was -16.3% (inactive); in experiment [10], -10.1% (inactive). Besides, the viability increase in experiment [11] was -0.88% (inactive). For the same compound, the RAM network inhibition in experiment [15] was -0.78% (inactive).

As for `CCN1C(=O)c2cccc3c(NC(=O)c4ccc(S(=O)(=O)N(C)C)cc4)ccc1c23`, the viability in experiment [1] was 86%; in [3], 86% (inactive); in [4] it was 53.6% (inactive); in experiment [5] it was 65.9% (inactive); in [6] (setting [16]), 69.8%; in experiment [6] (setting [17]), 65.9%. The viability is 73.5% (inactive) in [12] and 75.8% (inactive) in [13]. Also, the Her2 level in [2] is 95.5% (inactive). In experiment [6] (H69AR cells + 2 uM doxorubicin), the differential viability (reversal) is -3.87% (inactive). Further, the inhibition in experiment [7] was 1.79% (inactive); in [8], -7.17% (inactive); in experiment [14], 0.195% (inactive). Further, the growth inhibition in experiment [9] was -11.7% (inactive); in experiment [10], -15.2% (inactive). Besides, in experiment [11], the viability increase is -5.59% (inactive). Also, in experiment [15], the RAM network inhibition is 3.52% (inactive).
